Composite z-score and z-score data for 14 molecules are collected here from PubChem BioAssay.

Calls of active or inactive are those of the source.

In test [1] the test system is PRMT1 (protein arginine N-methyltransferase 1). As to the kind of experiment: PRMT1 binders on small-molecule microarrays, primary screen, biochemical, small-molecule microarray, 635 nm fluorescence (AID 1088).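 Note: binding of Prmt1 protein to compounds spotted on small-molecule microarray slides.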 The note with it: small-molecule microarray binding, higher = more signal.
Test [2] can be described thus: yeast growth modulation, basal conditions, primary screen, YJM789 clinical isolate, OD600, 24 h (AID 1089).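 Note: growth of clinical yeast isolate S. cerevisiae YJM 789 seeded 1000 cells per well; test concentration not given here.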 Particulars: S. cerevisiae YJM789 growth, higher = more signal, called active from +8 up or from −8 down.
Test [3] in a line: fission yeast growth modulation, primary screen, strain 972, OD600, 24 h, no modulator (AID 1090).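 Note: basal condition with compound alone and no growth modifier present; test concentration not given here.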 The note with it: S. pombe 972 growth, higher = more signal, called active from +8 up or from −8 down.
Test [4] is described as follows: S. cerevisiae growth modulation with rapamycin, primary screen, strain BY4716, OD600, 96 h (AID 1091). Note: test concentration not given here. The note with it: higher = more signal, called active from +8 up or from −8 down.
Test [5] concerns the target Torsin-1A-interacting protein 2 (Homo sapiens) (UniProt Q8NFQ8). As to the kind of experiment: LULL1 binders on small-molecule microarray, primary screen, cell lysate, human LULL1 lysate, 635/667 nm fluorescence (AID 1092).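 Note: probe is lysate of COS7 cells overexpressing human LULL1; score merges per-feature 667 nm fluorescence with signal-to-noise.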 Particulars: hLULL1 lysate binding, 635 nm fluorescence, higher = more signal.
Test [6] is described as follows: E. coli growth modulation, two-sided OD650, primary screen, E. coli filamentation project, strain DRC41, 24 h (AID 1093).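 Note: MC1000 strain lacking acrAB efflux and sulA so SOS filamentation is blocked; test concentration not given here.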 Particulars: OD650, 24 h, higher = more signal, called active from +8 up or from −8 down.
Test [7] is described as follows: small-molecule microarray binders of probe aLefty2, primary screen, biochemical, biotinylated probe, 635/667 nm fluorescence (AID 1094).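 Note: score merges spot fluorescence near 667 nm with spot signal-to-noise ratio.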 The note with it: higher = more signal.
The subject of test [8] is Noggin (protein binding on small-molecule microarray). As to the kind of experiment: Noggin binders on small-molecule microarray, primary screen, biochemical, 635/667 nm fluorescence (AID 1095).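 Note: score merges 667 nm feature fluorescence with signal to noise over triplicate slides.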 The note with it: 635 nm fluorescence, higher = more signal.
Test [9] addresses Neurogenic locus notch homolog protein 3 (Homo sapiens) (UniProt Q9UM47). Put plainly: NOTCH3 binders on small-molecule microarray, primary screen, biochemical, 635/667 nm fluorescence (AID 1096). Particulars: NOTCH3 binding, 635 nm fluorescence, higher = more signal.
The nature of test [10]: small-molecule microarray binders of probe aEGFR, primary screen, biochemical, biotinylated probe, 635/667 nm fluorescence (AID 1097).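 Note: probe is a biotinylated anti-EGFR antibody binding compounds printed on slides; score combines fluorescence near 667 nm and signal to noise of each spot.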 The note with it: higher = more signal.

Sequence of Neurogenic locus notch homolog protein 3 (Homo sapiens) (Q9UM47 whole entry, looked up): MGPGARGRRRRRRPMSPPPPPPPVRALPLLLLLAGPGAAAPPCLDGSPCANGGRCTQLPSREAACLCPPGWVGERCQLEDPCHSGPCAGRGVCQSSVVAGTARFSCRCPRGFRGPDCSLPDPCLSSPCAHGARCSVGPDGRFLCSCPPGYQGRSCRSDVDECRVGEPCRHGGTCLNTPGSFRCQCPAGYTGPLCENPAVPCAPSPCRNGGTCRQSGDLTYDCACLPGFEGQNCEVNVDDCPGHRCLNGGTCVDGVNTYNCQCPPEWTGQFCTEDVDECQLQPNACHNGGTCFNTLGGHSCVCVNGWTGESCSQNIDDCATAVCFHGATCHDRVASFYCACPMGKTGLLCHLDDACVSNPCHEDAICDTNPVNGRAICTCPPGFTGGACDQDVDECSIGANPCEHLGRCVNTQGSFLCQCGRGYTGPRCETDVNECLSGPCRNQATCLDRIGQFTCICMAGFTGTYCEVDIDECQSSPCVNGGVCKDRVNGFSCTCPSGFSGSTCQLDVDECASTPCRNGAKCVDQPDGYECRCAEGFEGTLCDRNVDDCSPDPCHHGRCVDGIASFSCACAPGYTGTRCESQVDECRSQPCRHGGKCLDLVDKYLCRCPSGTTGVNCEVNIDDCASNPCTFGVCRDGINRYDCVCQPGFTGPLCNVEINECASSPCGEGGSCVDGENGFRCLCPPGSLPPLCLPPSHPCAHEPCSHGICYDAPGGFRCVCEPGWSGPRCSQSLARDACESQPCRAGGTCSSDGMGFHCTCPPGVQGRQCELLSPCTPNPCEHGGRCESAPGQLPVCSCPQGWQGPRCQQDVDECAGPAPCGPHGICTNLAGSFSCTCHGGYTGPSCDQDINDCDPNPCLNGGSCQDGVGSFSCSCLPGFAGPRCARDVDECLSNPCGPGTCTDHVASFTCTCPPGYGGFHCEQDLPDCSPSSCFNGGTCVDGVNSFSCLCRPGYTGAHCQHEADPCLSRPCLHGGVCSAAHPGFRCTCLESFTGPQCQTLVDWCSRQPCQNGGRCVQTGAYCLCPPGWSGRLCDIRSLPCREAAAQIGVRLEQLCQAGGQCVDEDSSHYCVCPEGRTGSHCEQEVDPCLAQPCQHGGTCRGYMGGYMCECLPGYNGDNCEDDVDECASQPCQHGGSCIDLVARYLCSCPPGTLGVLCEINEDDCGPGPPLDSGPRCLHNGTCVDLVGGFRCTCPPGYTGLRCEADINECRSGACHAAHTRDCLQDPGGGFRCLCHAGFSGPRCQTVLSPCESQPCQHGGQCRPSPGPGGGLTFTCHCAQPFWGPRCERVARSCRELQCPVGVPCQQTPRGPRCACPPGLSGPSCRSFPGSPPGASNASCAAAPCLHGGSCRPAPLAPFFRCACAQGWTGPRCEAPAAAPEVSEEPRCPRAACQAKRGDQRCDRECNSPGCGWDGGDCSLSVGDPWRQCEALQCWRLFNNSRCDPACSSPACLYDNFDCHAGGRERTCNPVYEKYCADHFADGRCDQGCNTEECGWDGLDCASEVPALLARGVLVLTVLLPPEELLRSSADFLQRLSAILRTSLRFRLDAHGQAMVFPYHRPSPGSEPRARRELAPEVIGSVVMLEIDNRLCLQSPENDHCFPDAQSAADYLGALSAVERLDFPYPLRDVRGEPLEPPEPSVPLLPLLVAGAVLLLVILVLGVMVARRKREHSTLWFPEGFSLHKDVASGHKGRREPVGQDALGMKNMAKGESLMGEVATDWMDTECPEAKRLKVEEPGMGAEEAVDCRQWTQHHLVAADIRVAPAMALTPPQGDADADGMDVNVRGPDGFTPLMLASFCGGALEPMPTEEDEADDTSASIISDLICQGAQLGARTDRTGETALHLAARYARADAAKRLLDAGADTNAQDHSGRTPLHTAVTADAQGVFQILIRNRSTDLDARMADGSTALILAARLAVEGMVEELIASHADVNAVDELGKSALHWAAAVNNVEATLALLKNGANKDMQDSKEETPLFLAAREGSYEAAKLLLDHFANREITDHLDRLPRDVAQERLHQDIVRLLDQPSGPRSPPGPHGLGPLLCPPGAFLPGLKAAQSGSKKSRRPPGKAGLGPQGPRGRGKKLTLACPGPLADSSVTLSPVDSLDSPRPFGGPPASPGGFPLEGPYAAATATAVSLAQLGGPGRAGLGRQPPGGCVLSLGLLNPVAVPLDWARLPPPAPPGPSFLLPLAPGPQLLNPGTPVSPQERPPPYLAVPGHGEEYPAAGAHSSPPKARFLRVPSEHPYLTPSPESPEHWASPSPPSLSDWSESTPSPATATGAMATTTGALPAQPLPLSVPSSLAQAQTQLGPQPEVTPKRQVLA
Sequence of Torsin-1A-interacting protein 2 (Homo sapiens) (Q8NFQ8 whole entry, looked up): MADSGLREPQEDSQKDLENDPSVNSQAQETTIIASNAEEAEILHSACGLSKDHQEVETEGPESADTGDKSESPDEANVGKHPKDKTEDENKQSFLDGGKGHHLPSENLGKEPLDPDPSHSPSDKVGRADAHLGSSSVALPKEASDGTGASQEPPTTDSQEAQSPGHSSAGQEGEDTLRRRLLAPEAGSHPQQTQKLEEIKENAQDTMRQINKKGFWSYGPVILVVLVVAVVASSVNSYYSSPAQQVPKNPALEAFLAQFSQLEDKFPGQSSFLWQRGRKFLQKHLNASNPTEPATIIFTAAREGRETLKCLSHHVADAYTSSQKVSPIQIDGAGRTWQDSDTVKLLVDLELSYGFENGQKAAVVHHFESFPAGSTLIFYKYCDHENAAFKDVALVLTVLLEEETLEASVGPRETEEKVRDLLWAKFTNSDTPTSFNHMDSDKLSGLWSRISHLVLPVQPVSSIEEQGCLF

Consider `CC(C)N1C(=O)c2ccccc2[C@@H](C(=O)NCC(F)(F)F)[C@@H]1c1ccc(CO)cc1`, for which the composite z-score in test [1] is -0.57; in test [5], 0.952; in test [7], -0.117; in [8], 0.157; in [9], -0.59; in test [10], -0.123. Also, the z-score was 0.125 (inactive) in test [2], -0.637 (inactive) in test [3], 0.0898 (inactive) in test [4] and -0.199 (inactive) in test [6].

With `CCCN1C(=O)[C@@]2(c3ccc([N+](=O)[O-])cc3)CC(=O)N(CC34CC5CC(CC(C5)C3)C4)[C@@H]2c2ccc(CO)cc21`, the composite z-score in test [1] was -0.247; in [5], 0.162; in test [7] it was -0.0099; in [8], 0.047; in [9] it was -0.184; in test [10] it was 0.142. The z-score in [2] was -0.962 (inactive); in test [3], -0.365 (inactive); in test [4], -1.93 (inactive); in test [6], -0.19 (inactive).

Turning to `CCCC#C[Si](O[C@H](CC)c1cn(Cc2ccccc2)nn1)(C(C)C)C(C)C`, the composite z-score in test [1] is 1.49; in test [5] it was 1.72; in [7] it was 0.052; in test [8] it was 1.31; in test [9] it was 1.09; in [10], 0.0458. The z-score in test [2] is -1.25 (inactive); in test [3] it was -14.6 (active); in test [4], -3.55 (inactive); in [6], 0.657 (inactive).

As for `COc1ccc([Si](C)(C)[C@@H]2[C@@H](CC(=O)N3Cc4ccccc4C[C@H]3CO)O[C@]3(C(=O)N(Cc4ccc(N5CCOC5=O)cc4)c4ccccc43)[C@H]2C)cc1`, the composite z-score in [1] was 1.57; in [5], 1.56; in test [7], -0.133; in test [8] it was 1.55; in test [9], 1.13; in test [10] it was -0.0947. Besides, the z-score was -0.631 (inactive) in test [2], 0.693 (inactive) in [3], 3.78 (inactive) in test [4] and 1.36 (inactive) in test [6].

As for `C=CCN1C(=O)[C@]2(O[C@H](CCn3cc([C@H](O)c4ccccc4)nn3)[C@@H]([Si](C)(C)c3ccc(OC)cc3)[C@@H]2C)c2cc(NC(=O)c3ccc(OC)cc3)ccc21`, the composite z-score in test [1] is 1.55; in test [5], 0.744; in test [7] it was 0.0352; in test [8], 0.423; in test [9], 0.907; in test [10], -0.152. In addition, the z-score was 0.323 (inactive) in test [2], -0.532 (inactive) in [3], 0.567 (inactive) in test [4] and 0.252 (inactive) in test [6].

As to `CO[C@H]1O[C@H](CO)[C@@H](OC(=O)Nc2ccc3c(c2)OCO3)[C@H](OC(=O)Nc2ccccc2-c2ccccc2)[C@H]1OC(=O)Nc1ccccc1-c1ccccc1`, the composite z-score came to 1.54 in test [1]; 3.35 in test [5]; 0.0164 in [7]; 0.546 in test [8]; 0.624 in test [9]; 0.29 in test [10]. The z-score in test [2] is 2.5 (inactive); in [3] it was 2.11 (inactive); in test [4], 2.28 (inactive); in [6], 0.566 (inactive).

As for `C=CC[C@@]12N=C(c3ccc(OCCCO)cc3)O[C@@H]1c1ccccc1N(CCC)C2=O`, the composite z-score is 1.55 in test [1]; 3.12 in test [5]; 0.219 in [7]; 0.916 in test [8]; 1.07 in test [9]; -0.108 in test [10]. The z-score in [2] is -1.01 (inactive); in [3], -2.42 (inactive); in test [4] it was -0.71 (inactive); in test [6], 1.34 (inactive).

Regarding `CN1C(=O)C2C(C1=O)C1C=C(CCCO)C2C(C2CC2)N1Cc1cccc(OC(F)(F)F)c1` (stereo not given), the composite z-score in test [1] was 1.34; in [5] it was 3.17; in test [7] it was -0.224; in test [8] it was -0.0767; in [9], 0.203; in test [10], -0.144. The z-score in test [2] is -1.07 (inactive); in [3], -1.58 (inactive); in test [4] it was -1.15 (inactive); in test [6], 0.179 (inactive).

With `Cc1ccc(S[C@]2(C(=O)NCCCN(C)C)CC(=O)N(Cc3ccccc3C(F)(F)F)[C@@H]2c2ccc(CO)cc2I)cc1`, the composite z-score was 0.349 in test [1]; 3.18 in test [5]; -0.323 in test [7]; -0.496 in test [8]; -0.174 in test [9]; -0.378 in test [10]. The z-score is -1.34 (inactive) in [2], -3.27 (inactive) in test [3], 0.0267 (inactive) in [4] and -0.328 (inactive) in test [6].

With `O=C1C2C=CC(C(O)c3cccs3)N(Nc3ccc([N+](=O)[O-])cc3)C2C(=O)N1c1ccccc1` (stereo not given), the composite z-score is 0.32 in test [1]; 2.98 in test [5]; -0.0636 in test [7]; -0.13 in [8]; 0.788 in [9]; -0.0947 in test [10]. Also, the z-score was -0.198 (inactive) in test [2], 1.14 (inactive) in test [3], 1.88 (inactive) in [4] and -0.0849 (inactive) in test [6].

In the case of `COC(=O)[C@H](Cc1ccc(O)cc1)N[C@@H](/C=C/C1CC1)[C@H](O)Cc1ccccc1`, the composite z-score in test [1] is 0.308; in [5], -0.243; in [7], -0.251; in test [8], -0.0001; in [9], -0.0155; in [10], -0.0828. The z-score in test [2] was 0.687 (inactive); in test [3] it was -0.813 (inactive); in test [4], 0.0393 (inactive); in [6] it was -0.732 (inactive).

`COc1ccc(C(O)C2C=CC3C(=O)N(c4ccccc4)C(=O)C3N2Nc2ccc([N+](=O)[O-])cc2)c2ccccc12` (stereo not given): the composite z-score in test [1] is 1.53; in test [5] it was 3.38; in [7], 0.0798; in [8], -0.268; in [9] it was 1.07; in [10], -0.0076. Moreover, the z-score in test [2] is -0.861 (inactive); in test [3], 1.68 (inactive); in test [4], 2.3 (inactive); in [6] it was -0.824 (inactive).

For `CCC(CC)C(O)C1C=CC2C(=O)N(c3ccccc3)C(=O)C2N1Nc1ccccc1F` (stereo not given), the composite z-score in test [1] was 0.203; in test [5], 3.23; in [7], 0.172; in test [8], -0.19; in [9], 0.78; in test [10], -0.04. In addition, the z-score in [2] was 0.175 (inactive); in test [3], 0.44 (inactive); in [4], -0.0875 (inactive); in test [6], -0.636 (inactive).

With `O=C(NCC(O)CO)C1N=C(c2ccc(OCCCO)cc2)N(c2ccccc2)O1` (stereo not given), the composite z-score in test [1] is 1.55; in test [5], 1.8; in [7] it was -0.196; in [8], 1.19; in test [9] it was 0.882; in [10], -0.0531. Further, the z-score in test [2] was -0.375 (inactive); in test [3], -0.243 (inactive); in test [4], 0.13 (inactive); in test [6] it was 0.153 (inactive).
